According to PubChem BioAssay:
Calls of active or inactive are those of the source.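 Rule for the calls, unless noted: active = normalized viability below 100% at a tested concentration; inactive = the rest.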

Key:
[1] = sensitizers of A549 cells to miR-34 induction, primary screen, imaging, A549 dox-inducible miR-34, nuclei and caspase counts (AID 1347080;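 active = compounds whose cell count with miR-34 switched on is under 0.7 times the count with it off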); settings: A549 miR-34 inducible, Hoechst nuclei count, 48 h
[2] = survival rescue of mitochondrial mutant cells in low glucose, primary screen, MELAS cybrids, Rieske KO mouse fibroblasts, CellTiter-Glo (AID 1508586;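 active = mean z-score across replicates of 1.96 or higher in either the MELAS or the Rieske mutant cell line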;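 note: z relative to plate mean and SD of compound and empty wells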)
[3] = ovarian cancer cell viability with rucaparib, profiling panel, oncology-focused library, rucaparib conditional (AID 1508598); settings: patient-derived ovarian cancer cells, CellTiter-Glo viability, 144 h, stronger effect = lower value
[4] = stronger effect = lower value, cell number ratio, induced over uninduced
[5] = measured here: relative caspase fold change +Dox/-Dox
[6] = measured here: total cells with miR-34 induction, stronger effect = lower value
[7] = measured here: total cells without miR-34 induction
[8] = MELAS cybrid survival, CellTiter-Glo 48 h, stronger effect = higher value
[9] = Rieske KO mouse fibroblast survival, CellTiter-Glo 72 h
[10] = at 0.000305 µM, OCI-C5x cells, with rucaparib 10 µM, 100% = cells with rucaparib alone
[11] = at 0.000305 µM, OCI-C5x cells, without rucaparib
[12] = at 0.000305 µM, OCI-P5x cells, with rucaparib 20 µM, 100% = cells with rucaparib alone
[13] = at 0.000305 µM, OCI-P5x cells, without rucaparib
[14] = at 0.00122 µM, OCI-C5x cells, with rucaparib 10 µM, 100% = cells with rucaparib alone
[15] = at 0.00122 µM, OCI-C5x cells, without rucaparib
[16] = at 0.00122 µM, OCI-P5x cells, with rucaparib 20 µM, 100% = cells with rucaparib alone
[17] = at 0.00122 µM, OCI-P5x cells, without rucaparib
[18] = at 0.00488 µM, OCI-C5x cells, with rucaparib 10 µM, 100% = cells with rucaparib alone
[19] = at 0.00488 µM, OCI-C5x cells, without rucaparib
[20] = at 0.00488 µM, OCI-P5x cells, with rucaparib 20 µM, 100% = cells with rucaparib alone
[21] = at 0.00488 µM, OCI-P5x cells, without rucaparib
[22] = at 0.0195 µM, OCI-C5x cells, with rucaparib 10 µM, 100% = cells with rucaparib alone
[23] = at 0.0195 µM, OCI-C5x cells, without rucaparib
[24] = at 0.0195 µM, OCI-P5x cells, with rucaparib 20 µM, 100% = cells with rucaparib alone
[25] = at 0.0195 µM, OCI-P5x cells, without rucaparib
[26] = at 0.0781 µM, OCI-C5x cells, with rucaparib 10 µM, 100% = cells with rucaparib alone
[27] = at 0.0781 µM, OCI-C5x cells, without rucaparib
[28] = at 0.0781 µM, OCI-P5x cells, with rucaparib 20 µM, 100% = cells with rucaparib alone
[29] = at 0.0781 µM, OCI-P5x cells, without rucaparib
[30] = at 0.313 µM, OCI-C5x cells, with rucaparib 10 µM, 100% = cells with rucaparib alone
[31] = at 0.313 µM, OCI-C5x cells, without rucaparib
[32] = at 0.313 µM, OCI-P5x cells, with rucaparib 20 µM, 100% = cells with rucaparib alone
[33] = at 0.313 µM, OCI-P5x cells, without rucaparib
[34] = at 1.25 µM, OCI-C5x cells, with rucaparib 10 µM, 100% = cells with rucaparib alone
[35] = at 1.25 µM, OCI-C5x cells, without rucaparib
[36] = at 1.25 µM, OCI-P5x cells, with rucaparib 20 µM, 100% = cells with rucaparib alone
[37] = at 1.25 µM, OCI-P5x cells, without rucaparib
[38] = at 5 µM, OCI-C5x cells, with rucaparib 10 µM, 100% = cells with rucaparib alone
[39] = at 5 µM, OCI-C5x cells, without rucaparib
[40] = at 5 µM, OCI-P5x cells, with rucaparib 20 µM, 100% = cells with rucaparib alone
[41] = at 5 µM, OCI-P5x cells, without rucaparib

CCc1c2c(nc3ccc(OC(=O)N4CCC(N5CCCCC5)CC4)cc13)-c1cc3c(c(=O)n1C2)COC(=O)[C@@]3(O)CC
-0.798: z-score [2, 9]
inactive: fold change [1, 4] 1.02 | z-score [2, 8] 0.2 | viability [3, 10] 115% | viability [3, 11] 112% | viability [3, 12] 119% | viability [3, 13] 112% | viability [3, 14] 114% | viability [3, 15] 118% | viability [3, 16] 112% | viability [3, 17] 114% | viability [3, 18] 119% | viability [3, 19] 118% | viability [3, 20] 106% | viability [3, 21] 107% | viability [3, 22] 117% | viability [3, 23] 110% | viability [3, 24] 108% | viability [3, 25] 103% | viability [3, 26] 112% | viability [3, 27] 106% | viability [3, 28] 104% | viability [3, 29] 106%
2030: cell count [1, 7]
active: viability [3, 30] 83.7% | viability [3, 31] 99.6% | viability [3, 32] 88.2% | viability [3, 33] 88.7% | viability [3, 34] 64.4% | viability [3, 35] 62.8% | viability [3, 36] 48.7% | viability [3, 37] 37.8% | viability [3, 38] 35.7% | viability [3, 39] 29.9% | viability [3, 40] 23.9% | viability [3, 41] 13.4%
2060: cell count [1, 6]
1.54: fold change [1, 5]

C=C[C@@]1(C)CC(=O)[C@@]2(O)[C@@]3(C)C(O)CCC(C)(C)[C@@H]3C(O)C(OC(C)=O)[C@@]2(C)O1 (stereo not given in full)
8540: cell count [1, 6]
-0.394: z-score [2, 9]
1.19: fold change [1, 5]
8820: cell count [1, 7]
inactive: fold change [1, 4] 0.968 | z-score [2, 8] 0.411

COC(=O)[C@]12CCC(C)(C)C[C@@H]1[C@@H]1C(=O)C=C3[C@]4(C)C=C(C#N)C(=O)C(C)(C)[C@@H]4CC[C@@]3(C)[C@]1(C)CC2
-3.82: z-score [2, 9]
376: cell count [1, 7]
inactive: fold change [1, 4] 0.818 | z-score [2, 8] -0.649
308: cell count [1, 6]
0.469: fold change [1, 5]

CCCCCCOC(=O)N=C(N)c1ccc(NCc2nc3cc(C(=O)N(CCC(=O)OCC)c4ccccn4)ccc3n2C)cc1
9380: cell count [1, 7]
0.124: z-score [2, 9]
8810: cell count [1, 6]
inactive: fold change [1, 4] 0.94 | z-score [2, 8] -0.278
0.85: fold change [1, 5]

COC(=O)NC(C(=O)N1CCCC1c1ncc(-c2ccc(-c3ccc(-c4cnc(C5CCCN5C(=O)C(NC(=O)OC)C(C)C)[nH]4)cc3)cc2)[nH]1)C(C)C (stereo not given)
inactive: fold change [1, 4] 0.912 | z-score [2, 8] 1.19
6830: cell count [1, 7]
0.581: z-score [2, 9]
6220: cell count [1, 6]
0.711: fold change [1, 5]

C[C@]12CC[C@H]3c4ccc(O)cc4CC[C@H]3[C@@H]1CCC2=O
7600: cell count [1, 6]
1.15: fold change [1, 5]
0.742: z-score [2, 9]
8340: cell count [1, 7]
active: viability [3, 20] 99.5% | viability [3, 24] 96.5% | viability [3, 25] 96.2% | viability [3, 27] 99.8% | viability [3, 28] 96.1% | viability [3, 29] 66% | viability [3, 30] 81.6% | viability [3, 31] 57.7% | viability [3, 32] 80.9% | viability [3, 33] 42.9% | viability [3, 34] 78% | viability [3, 35] 63.5% | viability [3, 36] 65% | viability [3, 37] 29.9% | viability [3, 38] 36.6% | viability [3, 39] 23.7% | viability [3, 40] 43.7% | viability [3, 41] 13.5%
inactive: fold change [1, 4] 0.911 | z-score [2, 8] -0.223 | viability [3, 10] 108% | viability [3, 11] 116% | viability [3, 12] 102% | viability [3, 13] 111% | viability [3, 14] 112% | viability [3, 15] 117% | viability [3, 16] 101% | viability [3, 17] 106% | viability [3, 18] 115% | viability [3, 19] 120% | viability [3, 21] 100% | viability [3, 22] 114% | viability [3, 23] 108% | viability [3, 26] 115%
